Measurements published in PubChem BioAssay (NCATS).
Active and inactive are the calls of the source. Calls follow the shape of the dose curve; as a rule, active = well fitted curve in the direction sought with a large enough effect; inconclusive = small, poorly fitted or top-dose-only effect, or another doubt; inactive = no such curve, though single readings can be large or run the other way.

Assay: Cellular Toxicity (caspase-3) HUV-EC-C (AID 656);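 also: cells exposed to compound for 16 h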
Conditions: HUV-EC-C cells, caspase-3 activation (apoptosis), vehicle = 0, 100 µM tamoxifen = 100%; series mostly up to 92.2 µM
Text: NIH Chemical Genomics Center [NCGC]
NIH Molecular Libraries Screening Centers Network [MLSCN]
National Institutes of Environmental Health Sciences [NIEHS]
National Toxicology Program [NTP]
We have developed a 1536-well cell-based assay for quantitative high throughput screening (qHTS) against a number of cell lines to determine in vitro caspase 3/7 of small molecules. This particular assay uses the HUV-EC-C cell line which is derived from normal human vascular endothelial cells.
NCGC Assay Protocol Summary:
The Caspase-Glo 3/7 assay (Promega) is a homogeneous method to measure caspase-3 and caspase-7 activities in cultured cells. The quantitation of caspase 3/7 activity is based on the cleavage of a peptide-aminoluciferin substrate. After caspase cleaves the substrate the free aminoluciferin is liberated and serves as the substrate of luciferase, which generates the light. The luminescent signal is proportional to amount of caspase 3/7 activity present.
Using the Caspase-Glo 3/7 assay, the amount of caspase 3/7 activity was measured in the HUV-EC-C cell line with complete culture medium following compound treatment for 16 hours. The assay was performed in opaque white 1536-well plates. In the screen, tamoxifen and doxorubicin were used as positive controls. Library compounds were measured for their ability to cause the activation of caspase 3/7 in the cell line, as reflected by an increase in luminescence signal, in a concentration-dependent manner. Data were normalized to the controls for basal activity (DMSO only) and 100% stimulation (100 uM tamoxifen). AC50 values were determined from concentration-response data modeled with the standard Hill equation.
qHTS protocol for caspase 3/7 assay in HUV-EC-C cell line
[Step] [Parameter] [Value] [Description]
1. Reagent; 5 uL; 1000 HUV-EC-C cells/well
2. Time; 5 hr; 37 °C incubation
4. Controls; 23 nL; Tamoxifen 0.23 uM to 100 uM & doxorubicin 7.0 pM to 100 uM
5. Time; 16 hr; 37 °C incubation
6. Reagent; 5 uL; Caspase-Glo 3/7 reagent
7. Time; 20 min; Room Temperature
8. Detection; Luminescence; Viewlux plate reader
Keywords: caspase 3/7, apoptosis, HUV-EC-C cell line, luminescence, NTPHTS, NTPHTS_NCGC, NIEHS, EPA, DSSTox, MLSMR, MLSCN, NIH Roadmap, qHTS, NCGC

Compound | outcome
NC1CCC(CC2CCC(N)CC2)CC1 (stereo not given) | inactive
CC(C)(C)c1ccccc1O | inactive
Cc1ccc(N)c(C)c1 | inactive
O=c1ccc(=O)[nH][nH]1 | inactive
CC(C)(Cl)Cl | inactive
O=[N+]([O-])c1ccc(Cl)cc1 | inactive
C=COC(C)=O | inactive
ClCc1ccccn1 | inactive
O=[N+]([O-])c1c(Cl)c(Cl)c(Cl)c(Cl)c1Cl | inactive
CC(Cl)(Cl)Cl | inactive
C/C=C/CC#N | inactive
Nc1cc(Cl)cc(C(=O)O)c1Cl | inactive
COC(=O)Nc1cccc(OC(=O)Nc2cccc(C)c2)c1 | inactive
Cc1cc(-c2ccc(N)c(C)c2)ccc1N | inactive
Nc1ccc(-c2ccc(N)c(Cl)c2)cc1Cl | inactive
CC(C)CC(C)N (stereo not given) | inactive
O=C(O)c1cccc(Cl)c1 | inactive
COc1c(C(C)(C)C)cc([N+](=O)[O-])c(C)c1[N+](=O)[O-] | inactive
CN(C)c1ccc(N(C)C)cc1 | inactive
Cc1cc(C)cc(OP(=O)(Oc2cc(C)cc(C)c2)Oc2cc(C)cc(C)c2)c1 | inactive

Compound | outcome
Nc1ccc(-c2ccc(N)cc2)cc1 | inactive
S=c1[nH]c2ccccc2[nH]1 | inactive
O=C(O)C(Br)Br | inactive
S=C1NCCN1 | inactive
Cc1coc2c1CCC(C)C2 (stereo not given) | inactive
CC(=O)CCC(C)=O | inactive
ClCC(Cl)Cl | inactive
O=[N+]([O-])c1ccccc1-c1ccccc1 | inactive
CN=C=O | inactive
OCCOCCO | inactive
Clc1ccccc1 | inactive
Oc1cc(Cl)ccc1Cl | inactive
O=[N+]([O-])c1ccc(Cl)c(Cl)c1Cl | inactive
CC(C)[N+](=O)[O-] | inactive
N#CCCC#N | inactive
COc1ccccc1N | inactive
CCCC[N+](=O)[O-] | inactive
N#CCc1ccccc1 | inactive
CC1CC(=O)O1 (stereo not given) | inactive
CNC(=O)O/N=C/C(C)(C)S(C)=O (stereo not given) | inactive
